Only a selection was taken, and hits are over-represented in it overall.
Pf apPOL block – Pf-apPOL DNA polymerase inhibition. 210,000 compounds, 0.25% hits. inhibition, % at 10 µM. Recombinant Pf-apPOL, molecular beacon fluorescence, 1.5 h
mHTT CaM bind – disrupts binding of mutant huntingtin to calmodulin | 190,000 compounds, 3.6% hits | P42858 | AlphaScreen His-mHTT/GST-CaM binding, luminescence | AID 1671202 | inhibition, % at 15 µM
A number is an active result; n = inactive; x = no result given. Rule as the data show it: active = inhibition above about 50%; inactive = the rest.

SMILES	Pf apPOL block	mHTT CaM bind
Oc1ccccc1C(Nc1ccccn1)c1ccc2cccnc2c1O (stereo not drawn)	n	100
Cc1cccc(C(=O)N2CCC(=O)N([C@H](COCc3cccc(C(F)(F)F)c3)Cc3ccccc3)CC2)c1	n	99
CC1=NN(c2ccc(Br)cc2)C(=O)/C1=C/c1ccc(N(C)C)cc1	n	n
CC(=O)Nc1ccc(S(=O)(=O)N=C(N)N)cc1[N+](=O)[O-]	n	n
COc1ccccc1C1N(c2ccc(Cl)c(Cl)c2)C(=O)N2CCCN12 (stereo not drawn)	n	100.0
CCOc1ccc(C(C)NC(=O)C2CCN(c3cncnc3N3CCOCC3)CC2)cc1 (stereo not drawn)	n	n
COC(=O)Nc1ccc(S(=O)(=O)N2CCC(C(=O)Nc3cccc(OC)c3)CC2)cc1	n	n
O=c1[nH]c2cc(NCc3ccccc3)c([N+](=O)[O-])cc2[nH]1	n	n
Cc1ccc2oc(-c3cc(N)ccc3O)nc2c1	n	n
CC(=O)c1ccc(OCC(O)CN2CCN(c3cccc(Cl)c3)CC2)cc1 (stereo not drawn)	n	n
COc1ccc(N2CCN(C(=O)C3CCN(c4nc5cccnc5s4)CC3)CC2)cc1	n	n
COc1ccc(OC)c(NS(=O)(=O)c2ccc(-c3ccccc3)cc2)c1	n	n
Cc1nc(N2CCOCC2)nc(N2CCCC2)c1[N+](=O)[O-]	n	n
COc1ccc(Oc2ccc(C(F)(F)F)cc2NC(=O)c2ccc(OC)cc2)cc1	n	x
CSc1ccc(N2CC(c3nnc(NC(=O)c4ccco4)o3)CC2=O)cc1 (stereo not drawn)	n	65
O=C(NCC(F)(F)F)C1CCN(S(=O)(=O)c2cccnc2)CC1	n	n
COc1cc(OC)c2ccc(=O)oc2c1C(CCN1CCOCC1)c1ccc2c(c1)OCO2 (stereo not drawn)	n	n
NC(=O)C1CCN(CC(=O)N2N=C(c3ccc(F)cc3)CC2c2ccccc2)CC1 (stereo not drawn)	n	n
COc1ccc([C@H]2C=C3CNS(=O)(=O)[C@H]3C[C@H]2OC(=O)c2cccs2)cc1	n	n
O=C(NCC1(O)CCCC1)C1CC(=O)N(c2ccccc2)C1 (stereo not drawn)	n	n
O=S(=O)(Nc1ccc(F)cc1)c1ccccc1	n	n
O=C(COc1ccc(Cl)cc1Cl)Nc1nnc(COc2ccccc2)o1	n	97
Cc1cccc(NC(=O)Cn2nc3c(cc2=O)CC(C)CC3)c1 (stereo not drawn)	n	n
CC(=O)c1ccc(NC(=O)CSc2nc3ccc([N+](=O)[O-])cc3s2)cc1	n	n
O=C(c1ccsc1)N1CCC(c2nnc(-c3ccco3)o2)CC1	n	n
SMILES	Pf apPOL block	mHTT CaM bind
O=C1CC(=C2C(=O)c3ccccc3C2=O)c2ccccc21	x	86
O=C1NC(=O)c2cc(N3Cc4ccccc4C3)ccc21	n	79
CC(=O)Nc1ccc2nc(-c3ccc(-c4nc5ccc(NC(C)=O)cc5[nH]4)cc3)[nH]c2c1	n	x
O=C(c1cccc(F)c1)N1CCC(n2nc(-c3ccsc3)ccc2=O)CC1	n	95
Cc1cccc(CN2CCc3c(cc(C(=O)NCc4ccco4)n3C)C2)c1	n	57
COc1ccc(C(=O)N2N=C(c3cccc(Br)c3)CC2(O)C(F)(F)F)cc1 (stereo not drawn)	n	50.0
COc1ccc(NC(=O)CN(c2ccc(C)c(C)c2)S(C)(=O)=O)cc1OC	n	n
Cc1ccnc(Nc2nc(-c3ccncc3)cs2)c1	n	n
Cc1ccc(CN=Cc2[nH]c3ccc(Br)c(Cl)c3c2O)cc1	n	n
CCC(=O)Nc1nc(C)c(-c2csc(Nc3cc(C)ccn3)n2)s1	n	n
NC(=S)Nc1ccc(Br)c(Cl)c1	n	x
COc1ccc(CNC(=O)C2CCN(c3nccn4nc(-c5ccccc5)cc34)CC2)cc1	n	n
Cc1cc(Nc2ccc(C(N)=O)cc2)n2nc(C)c(-c3ccccc3)c2n1	n	74.4
COc1ccc(OC)c(/C=C2\C(=O)Nc3ccc(Br)cc32)c1	n	54
O=C(NCC1CCCO1)C1CCN(c2nccnc2Sc2ccccc2)CC1 (stereo not drawn)	n	n
CCOC(=O)C1CCC(CNC(=O)N2CC3CCCN3c3ccccc32)CC1 (stereo not drawn)	n	66
CC(=O)c1c(C(C)=O)c(C)n(Cc2ccc(Cl)cc2)c1C	n	52.7
CSc1ccc(C2OC3=C(C(=O)CC(C)(C)C3)C(N)=C2C#N)cc1 (stereo not drawn)	n	n
CC1=C(C(=O)NCc2cccs2)C2(CCCCCC2)OC1=O	n	n
COc1ccc(CCNS(=O)(=O)c2ccc3[nH]c4c(c3c2)CCCC4)cc1OC	n	n
O=C1NC(c2ccc(F)cc2)=NC2CCN(C(=O)Cc3ccccc3)CC12 (stereo not drawn)	n	n
O=C1NN(c2ccccc2)C(=O)/C1=C/c1ccccc1OCCOc1ccc([N+](=O)[O-])cc1	n	n
CC1=C(C(=O)N2CCN(c3cc(Cl)ccc3C)CC2)C2(CCC(C)CC2)OC1=O (stereo not drawn)	n	n
O=C1CSC(c2cccc([N+](=O)[O-])c2)N1c1ccc(F)cc1 (stereo not drawn)	n	n
COc1cccc2c1OC1(CCC(C)CC1)N1N=C(c3ccc(C)o3)CC21 (stereo not drawn)	n	85.0
SMILES	Pf apPOL block	mHTT CaM bind
CCCCC1(CO)C(=O)N(c2ccccc2)N(c2ccccc2)C1=O	n	x
Nc1ccc2nc(-c3ccc(N=Cc4cc([N+](=O)[O-])cc([N+](=O)[O-])c4O)cc3)[nH]c2c1	n	n
O=C(Nc1nnc(C2CC(=O)N(c3ccc(F)cc3)C2)o1)c1ccccc1F (stereo not drawn)	n	61
Cc1cccc(CCNC(=O)c2cn(CC(C)C)c(=O)c3c2c2ccccc2n3C)c1	n	n
Nc1c(C(=O)Nc2ccccc2)cnn1-c1ccccc1	n	n
Cc1nn(C)c2c(=O)n(CC(=O)NCc3ccccc3F)ccc12	n	n
N#CC1=C(N)OC2=C(C(=O)CC(c3ccccc3)C2)C1c1cccc(F)c1 (stereo not drawn)	n	n
COc1ccc(NC(=O)N2CCCC2c2nc(-c3cccc(C)c3)no2)cc1 (stereo not drawn)	n	n
c1ccc(Cc2c[nH]c3ccccc23)cc1	n	60.6
Cc1ccc(-n2nnnc2CNC(=O)c2cc(Br)ccc2Cl)cc1	n	n
Cc1cccc2c1NC(=O)C2(c1ccc(O)cc1)c1ccc(O)cc1	n	n
COc1cccc(N=Cc2c[nH]c3ccccc23)c1	n	100
O=C1/C(=C/c2ccc([N+](=O)[O-])cc2)C=C(c2ccccc2)N1c1ccccc1	n	n
O=C(CSCc1ccccc1)NCC1(c2cccs2)CC1	n	n
O=C(Nc1nc2n(n1)C(c1ccccc1)C=C(c1ccc(Cl)cc1)N2)c1ccco1 (stereo not drawn)	n	n
COc1cccc(C(=O)Nc2ccc(NC(=O)c3cccc(OC)c3OC)cc2)c1OC	n	n
COc1ccccc1C1CCN(C(=O)CSCc2cccc3ccccc23)CC1	n	x
Cc1ccccc1Nc1nccc(C2CCCN(C(=O)COc3ccc(F)cc3)C2)n1 (stereo not drawn)	n	90
O=C1OC2(CCCCC2)OC(=O)C1=CNc1cc(C(F)(F)F)ccc1Cl	n	n
N#CC1=C(N)n2c(s/c(=C\c3ccsc3)c2=O)=C(C#N)C1c1ccsc1 (stereo not drawn)	n	70.0
COc1cccc(C(=O)Nc2c3c(nn2-c2ccc(C)cc2C)CSC3)c1OC	n	50
Cc1ccc(N2NC(=O)/C(=C\c3ccc(C)c([N+](=O)[O-])c3)C2=O)cc1Cl	n	62
C=C(C)Cn1c(=O)c2c(nc3n2CCCN3c2ccccc2C)n(C)c1=O	n	n
